MPTP inh: blocks calcium-induced mitochondrial swelling; AID 602449; 360,000 tested, 1.4% active; isolated mouse mitochondria, Ca2+ swelling absorbance, 30 min; inhibition, % at 10 µM;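 active means inhibition of 50% or more, scaled per plate between neutral and stimulator controls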
tim23-1 inh: growth inhibitors of tim23-1 mutant yeast; S. cerevisiae tim23-1 growth, BacTiter-Glo luminescence, 24 h; inhibition, % at 20 µM; 330,000 tested, 1.3% active;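 active means growth inhibition of the mutant yeast at or above 50%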;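 further: temperature-sensitive mutant grown at 25 °C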
tim10-1 inh: growth inhibitors of tim10-1 mutant yeast; inhibition, % at 20 µM; 330,000 tested, 2.2% active; S. cerevisiae tim10-1 ts strain growth, BacTiter-Glo, 24 h;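 active means inhibition of at least 40%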;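 further: mutant grown at 25 °C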
TIM10 inh: growth inhibitors of TIM10 yeast strain. 330,000 tested, 1.4% active. inhibition, % at 10 µM. S. cerevisiae TIM10 strain growth, BacTiter-Glo luminescence, 24 h;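 active means inhibition of 40% or more at the single tested concentration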;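 further: wild-type TIM10 isogenic control strain grown at permissive 25 °C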
Mdm2-MdmX inh: inhibitors of human Mdm2/MdmX interaction. AID 485346. 330,000 tested, 3% active. O15151+Q00987. SaOS-2 split-luciferase Mdm2/MdmX complementation, luminescence. inhibition, % at 8 µM;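 active means inhibition of at least 50% at 8 µM in the primary screen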
Target sequence (O15151 whole entry, looked up): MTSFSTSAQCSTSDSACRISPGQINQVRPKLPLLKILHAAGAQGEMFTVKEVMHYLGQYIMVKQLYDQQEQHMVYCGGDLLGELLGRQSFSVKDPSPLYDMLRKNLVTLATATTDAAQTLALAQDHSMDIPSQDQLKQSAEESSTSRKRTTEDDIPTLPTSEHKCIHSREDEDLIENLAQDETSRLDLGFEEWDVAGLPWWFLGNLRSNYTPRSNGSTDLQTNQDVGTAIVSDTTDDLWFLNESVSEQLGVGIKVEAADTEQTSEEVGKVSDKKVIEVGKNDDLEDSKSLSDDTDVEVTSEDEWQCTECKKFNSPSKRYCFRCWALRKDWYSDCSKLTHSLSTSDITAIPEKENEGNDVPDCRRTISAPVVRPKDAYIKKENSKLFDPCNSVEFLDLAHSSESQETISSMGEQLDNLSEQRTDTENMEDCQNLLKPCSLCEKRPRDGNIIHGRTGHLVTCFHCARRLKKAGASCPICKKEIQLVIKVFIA
Target sequence (Q00987 whole entry, looked up): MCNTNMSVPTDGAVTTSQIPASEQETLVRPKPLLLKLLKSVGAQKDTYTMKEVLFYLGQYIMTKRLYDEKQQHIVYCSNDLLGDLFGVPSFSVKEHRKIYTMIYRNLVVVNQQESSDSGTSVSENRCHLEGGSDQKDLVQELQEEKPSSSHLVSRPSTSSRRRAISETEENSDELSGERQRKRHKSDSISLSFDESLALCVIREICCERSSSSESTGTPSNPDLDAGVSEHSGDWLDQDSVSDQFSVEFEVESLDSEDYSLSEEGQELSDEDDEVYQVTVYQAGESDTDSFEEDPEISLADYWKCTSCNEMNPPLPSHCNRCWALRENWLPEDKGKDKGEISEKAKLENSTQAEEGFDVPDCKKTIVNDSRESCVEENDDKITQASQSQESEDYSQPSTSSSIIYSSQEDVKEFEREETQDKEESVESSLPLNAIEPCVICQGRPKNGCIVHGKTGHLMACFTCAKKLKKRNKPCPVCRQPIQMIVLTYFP
tim10-1 conf: tim10-1 yeast growth inhibition, confirmed. S. cerevisiae tim10-1 ts strain growth, BacTiter-Glo, 24 h. 7,400 tested, 56% active. shares compounds with tim10-1 inh. inhibition, % at 20 µM;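 active means inhibition of yeast growth at or above a set limit in either of two repeat tests at 20 µM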;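 further: tim10-1 mutant grown at permissive 25 °C to find synthetic lethal compounds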
tim10 confirm: confirmation of TIM10 yeast growth inhibitors | shares compounds with TIM10 inh | S. cerevisiae tim10 strain growth, BacTiter-Glo luminescence, 24 h | inhibition, % at 10 µM | 4,600 tested, 63% active | AID 463215;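 active means inhibition of yeast growth at or above a set limit in either of two replicates at 10 µM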; further: this counterscreen used the strain with wild-type TIM10
Each line names hits and unclear results; the compound was inactive in the other large screens (follow-up assays come after a bar, where shown). An excerpt weighted towards active compounds, which were near 6.3% of everything screened.

CC(C)(C)C1CCc2c(C(=O)NNC(=O)/C=C/C(=O)O)csc2C1 (stereo unspecified)	none
CC1=C/C(=N\OC(=O)/C=C/c2ccccc2)C(C)=CC1=O	tim10-1 inh 45.6, TIM10 inh 42.7 | tim10-1 conf inactive | tim10 confirm inactive
COc1ccc(C(=O)Nc2ccccc2C(=O)N/N=C/c2cccc3ccccc23)cc1	tim10-1 inh 59.9, TIM10 inh 56.3 | tim10-1 conf 57.0 | tim10 confirm 37.2
C=C(C)C(O)CC/C(C)=C/Cc1c(O)ccc(C(=O)/C=C/c2ccc(O)cc2)c1O (stereo unspecified)	none
C#CCn1c(S(=O)(=O)Cc2ccc(OC)cc2)nc(-c2ccccc2)c1-c1ccccc1	tim10-1 inh 47.3, TIM10 inh 44.6 | tim10-1 conf 41.3 | tim10 confirm inactive
COc1cc(/C=N/NC(=O)C(=O)/C=C2\NC3(CCCC3)Cc3ccccc32)ccc1O	tim10-1 inh 52.0, TIM10 inh 46.9 | tim10-1 conf inactive | tim10 confirm inactive
CN(Cc1cnn(-c2ccc(F)cc2)c1)C(=O)[C@H]1O[C@@H](n2ccc(=O)[nH]c2=O)[C@H](O)[C@@H]1O	none (no result: tim23-1 inh, tim10-1 inh, TIM10 inh, Mdm2-MdmX inh)
O=S(=O)(c1ccccc1)c1ccc(NCc2ccco2)cc1	tim10-1 inh 43.1, TIM10 inh 42.2 | tim10-1 conf 38.4 | tim10 confirm 39.1
CC(=O)c1ccc(NC(=O)c2ccc([N+](=O)[O-])o2)cc1	tim10-1 inh 56.9, TIM10 inh 80.8 | tim10-1 conf 42.9 | tim10 confirm 89.8
Cc1ccccc1S(=O)(=O)NC(=O)C1(C)CCN1C(=O)CC1CCCCC1 (stereo unspecified)	none (no result: tim23-1 inh, tim10-1 inh, TIM10 inh, Mdm2-MdmX inh)
CCCS(=O)(=O)NC(=O)C1(C)CCCN(C(=O)c2ccc(OC)cc2)C1 (stereo unspecified)	none (no result: tim23-1 inh, tim10-1 inh, TIM10 inh, Mdm2-MdmX inh)
CCC(c1nc2ccccc2[nH]1)n1c(=O)c(-c2cccnc2)nc2ccccc21 (stereo unspecified)	none (no result: tim23-1 inh, tim10-1 inh, TIM10 inh, Mdm2-MdmX inh)
COc1ccc2c(C)nc(Nc3nc(C)c(C)c(=O)[nH]3)nc2c1	tim10-1 inh 71.0, TIM10 inh 65.5 | tim10-1 conf 60.9 | tim10 confirm 50.4
O=C(COC(=O)c1ccc([N+](=O)[O-])s1)NCc1ccc(F)cc1	tim10-1 inh 45.1, TIM10 inh 64.4 | tim10-1 conf inactive | tim10 confirm inactive
COc1ccc(-c2cnc(C(O)c3ccc(OC)c(F)c3)[nH]2)cc1 (stereo unspecified)	none (no result: tim23-1 inh, tim10-1 inh, TIM10 inh, Mdm2-MdmX inh)
COc1cc(OC)c(/C=N/NC(=O)c2ccc(NC(C)=O)cc2)cc1Br	none
CCN(C(=O)Cn1cc(C(F)(F)F)ccc1=O)C1CCS(=O)(=O)C1 (stereo unspecified)	none (no result: tim23-1 inh, tim10-1 inh, TIM10 inh, Mdm2-MdmX inh)
CC1C/C(=N\NC(=S)NCc2ccccc2)CC(C)(C)C1 (stereo unspecified)	tim10-1 inh 58.1, TIM10 inh 54.0 | tim10-1 conf 47.9 | tim10 confirm 45.1
Cc1nn(C(C)(C)C)c(OC(=O)c2ccc(Br)o2)c1Sc1ccccc1	tim10-1 inh 41.2, TIM10 inh 40.7 | tim10-1 conf 36.1 | tim10 confirm 36.0
COc1ccc(/C(N)=N/OC(=O)c2ccc3c(c2)OCO3)cc1	tim10-1 inh 63.7, TIM10 inh 65.8 | tim10-1 conf 49.8 | tim10 confirm inactive
O=c1[nH][nH]c(-c2ccccc2O)c1C(C[N+](=O)[O-])c1ccc(Cl)cc1Cl (stereo unspecified)	tim10-1 inh 55.2, TIM10 inh 42.2 | tim10-1 conf 30.1 | tim10 confirm inactive
COc1ccccc1NC(=O)COC(=O)c1ccc([N+](=O)[O-])s1	tim10-1 inh 70.0, TIM10 inh 81.8 | tim10-1 conf 67.6 | tim10 confirm 88.7
CCOC(=O)C1CCCN(C(=O)/C=C/c2cc(OC)c(OC)c(OC)c2)C1 (stereo unspecified)	none
O=S(=O)(Nc1ccc(Br)cc1)c1cccc(NS(=O)(=O)c2cccs2)c1	none (no result: tim23-1 inh, tim10-1 inh, TIM10 inh, Mdm2-MdmX inh)
CCOc1ccc2nc3ccc4[nH]onc4c3c2c1	tim10-1 inh 42.1, TIM10 inh 48.2 | tim10-1 conf 52.7 | tim10 confirm 52.8
COc1ccc(C#Cc2c(-c3ccc(OC)cc3)oc3ccc(-c4ccc(OC)cc4)cc23)cc1	none
CCCCCCCCCOC(=O)C(CC(=O)O)N1CCOCC1 (stereo unspecified)	tim10-1 inh 42.5, TIM10 inh 50.5 | tim10-1 conf 37.3 | tim10 confirm 44.0
COc1ccc(CCN2CC(C(=O)N(C)Cc3ccccn3)CCC2=O)cc1 (stereo unspecified)	none (no result: tim23-1 inh, tim10-1 inh, TIM10 inh, Mdm2-MdmX inh)
Oc1ccc(/C=N/NC(=S)NC2CC3CCC2C3)cc1 (stereo unspecified)	tim10-1 inh 42.4, TIM10 inh 57.5 | tim10-1 conf inactive | tim10 confirm inactive
CCN(CC)S(=O)(=O)c1ccc(N2CCN(C)CC2)c(NC(=O)CN2C(=O)NC3(CCCCC3)C2=O)c1	none (no result: tim23-1 inh, tim10-1 inh, TIM10 inh, Mdm2-MdmX inh)
C=CCNc1nnc(SC2CC(=O)N(c3ccc(OC)cc3)C2=O)s1 (stereo unspecified)	tim10-1 inh 67.2, TIM10 inh 40.2 | tim10-1 conf 61.0 | tim10 confirm 45.8
COc1ccc(O)c(/C=N/Nc2nc(C)cc(-c3ccccc3)n2)c1	tim10-1 inh 43.3, TIM10 inh 41.9 | tim10-1 conf 39.9 | tim10 confirm 46.8
O=[N+]([O-])c1ccc(/C=N/NC(=S)Nc2ccccc2)o1	none
CN=c1scc(C)n1/N=C/c1ccc(O)c(O)c1O	none
CC1=C/C(=C/N(C)C)C(=O)O1	none
CC/C(=N\NC(C)=O)c1ccc(OC(F)F)cc1	none (no result: MPTP inh)
N#CC(=C1NC(=O)c2ccccc21)c1nc2ccccc2n1CCO	none (no result: tim23-1 inh, tim10-1 inh, TIM10 inh, Mdm2-MdmX inh)
O=C(c1cccc([N+](=O)[O-])c1)c1ccc2c(c1)OCCOCCOCCOCCO2	none
O=C(Nc1cccc(Cl)c1N1CCCC1)c1ccc([N+](=O)[O-])o1	tim10-1 inh 46.9, TIM10 inh 40.1 | tim10-1 conf 41.0 | tim10 confirm inactive
COc1ccc2nc(C)cc(Nc3ccc(N4CCOCC4)cc3)c2c1	none
CCOC(=O)C(=Cc1ccc(-n2ccnc2)cc1)C(=O)OCC	tim10-1 inh 72.9, TIM10 inh 63.9 | tim10-1 conf 73.8 | tim10 confirm 69.3
COc1ccc(CNC(=O)CCNC(=O)C2CCN(S(=O)(=O)c3ccc(OC)cc3)CC2)cc1	none (no result: tim23-1 inh, tim10-1 inh, TIM10 inh, Mdm2-MdmX inh)
Clc1ccc2c(N/N=C/c3cccnc3)ccnc2c1	tim10-1 inh 51.3, TIM10 inh 71.4 | tim10-1 conf 56.8 | tim10 confirm 79.4
O=C(NCc1ccc(F)cc1)c1cc(C2CCCCN2C(=O)c2ccc(Cl)cc2)on1 (stereo unspecified)	none (no result: tim23-1 inh, tim10-1 inh, TIM10 inh, Mdm2-MdmX inh)
CN1CCc2c(C#N)c(N3CCCCC3)nc(NCc3ccccc3)c2C1	tim10-1 inh 48.3, TIM10 inh 43.0 | tim10-1 conf 31.9 | tim10 confirm inactive
CN(C)CCCOc1ccc2c(c1)Sc1ccccc1CC2=O	none
CCC(=O)Nc1ccc(S(=O)(=O)N2CCc3ccccc32)cc1	none
